Common to all, as to test: protein-binding microarray (PBM); PBM: ~300 nM protein, 6 mM HEPES pH 7.8, 80 mM KCl, 0.5 mM EDTA, 0.5 mM EGTA, 6% glycerol, 35 ng/ul poly-dIdC, 1% milk, 1 h, room temperature; Ap Aiptasia and Nv Nematostella (sea anemones) / Co Capsaspora / Aq Amphimedon (sponge) / Dm Drosophila / Hu human; RHD is the Rel homology domain; high values mean tight binding
What all share (conditions): dsDNA, one strand shown

For one assay, the target named is T1, GST-Dm-Relish (Drosophila melanogaster, UniProt Q94527 99-473).
T1 sequence: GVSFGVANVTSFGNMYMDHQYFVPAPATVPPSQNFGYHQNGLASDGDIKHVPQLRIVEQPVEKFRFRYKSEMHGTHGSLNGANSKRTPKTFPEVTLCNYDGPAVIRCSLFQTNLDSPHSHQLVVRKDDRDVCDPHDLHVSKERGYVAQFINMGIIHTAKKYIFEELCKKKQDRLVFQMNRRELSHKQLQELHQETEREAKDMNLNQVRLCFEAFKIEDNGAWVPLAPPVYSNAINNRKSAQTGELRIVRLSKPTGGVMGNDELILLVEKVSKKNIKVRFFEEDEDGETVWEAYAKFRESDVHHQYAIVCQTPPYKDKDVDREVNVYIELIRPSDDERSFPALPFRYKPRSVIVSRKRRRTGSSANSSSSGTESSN

For another assay, the target named is T2, GST-Aq-NF-kB (Amphimedon queenslandica, UniProt A9Y5G7 2-389).
T2 sequence: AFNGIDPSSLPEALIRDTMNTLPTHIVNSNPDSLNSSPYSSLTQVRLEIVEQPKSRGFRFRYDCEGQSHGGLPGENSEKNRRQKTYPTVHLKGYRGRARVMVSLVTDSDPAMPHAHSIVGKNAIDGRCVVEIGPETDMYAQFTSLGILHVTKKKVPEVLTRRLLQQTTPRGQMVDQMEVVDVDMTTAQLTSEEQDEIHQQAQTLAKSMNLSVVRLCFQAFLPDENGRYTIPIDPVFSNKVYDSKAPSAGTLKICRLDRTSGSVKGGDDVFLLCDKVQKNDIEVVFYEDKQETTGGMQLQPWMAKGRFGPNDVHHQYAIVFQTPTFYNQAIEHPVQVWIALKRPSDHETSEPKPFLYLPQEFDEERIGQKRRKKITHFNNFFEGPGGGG

The target in another assay is GST-Hu-p50 (Homo sapiens, UniProt P19838 7-356).
GST-Hu-p50, sequence (P19838 7-356): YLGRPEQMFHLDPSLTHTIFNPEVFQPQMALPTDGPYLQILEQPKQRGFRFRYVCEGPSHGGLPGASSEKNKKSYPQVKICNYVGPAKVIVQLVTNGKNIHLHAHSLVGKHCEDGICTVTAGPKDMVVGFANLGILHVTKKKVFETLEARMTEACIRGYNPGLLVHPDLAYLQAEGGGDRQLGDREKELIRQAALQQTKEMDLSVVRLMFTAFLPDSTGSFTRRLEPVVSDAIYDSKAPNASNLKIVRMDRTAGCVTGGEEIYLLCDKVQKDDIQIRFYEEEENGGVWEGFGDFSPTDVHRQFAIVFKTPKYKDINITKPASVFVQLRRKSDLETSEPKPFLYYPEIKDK
The next assay concerns the target T3, GST-Ap-NF-kB RHD (Exaiptasia pallida (Aiptasia), UniProt A0A913YAJ5 2-422).
T3 sequence: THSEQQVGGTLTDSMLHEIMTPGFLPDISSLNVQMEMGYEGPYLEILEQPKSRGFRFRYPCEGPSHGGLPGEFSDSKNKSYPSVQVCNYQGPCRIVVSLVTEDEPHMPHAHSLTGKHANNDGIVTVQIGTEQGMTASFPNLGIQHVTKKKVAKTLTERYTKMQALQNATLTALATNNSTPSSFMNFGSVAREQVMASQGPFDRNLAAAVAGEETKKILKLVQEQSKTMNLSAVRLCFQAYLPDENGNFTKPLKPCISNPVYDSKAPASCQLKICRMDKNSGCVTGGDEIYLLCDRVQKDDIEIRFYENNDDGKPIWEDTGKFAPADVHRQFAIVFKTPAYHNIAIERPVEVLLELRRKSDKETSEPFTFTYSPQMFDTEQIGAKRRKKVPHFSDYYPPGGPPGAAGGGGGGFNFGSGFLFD

Assay [1] deals with T4, GST-Nv-NF-kB (Cys allele) (Nematostella vectensis, UniProt E5G601 2-411).
T4 sequence: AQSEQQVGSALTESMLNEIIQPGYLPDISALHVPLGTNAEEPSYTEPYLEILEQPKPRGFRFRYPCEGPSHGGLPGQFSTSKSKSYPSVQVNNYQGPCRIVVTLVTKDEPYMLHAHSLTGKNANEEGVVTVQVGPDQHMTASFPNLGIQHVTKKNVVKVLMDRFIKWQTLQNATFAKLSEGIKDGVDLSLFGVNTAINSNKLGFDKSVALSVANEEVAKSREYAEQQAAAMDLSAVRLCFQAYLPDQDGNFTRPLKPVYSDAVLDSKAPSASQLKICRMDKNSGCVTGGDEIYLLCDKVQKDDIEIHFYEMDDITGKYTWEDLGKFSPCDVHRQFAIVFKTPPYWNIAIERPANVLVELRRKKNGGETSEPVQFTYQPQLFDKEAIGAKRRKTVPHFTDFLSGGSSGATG

Assay [2] addresses T5, GST-Nv-NF-kB (Ser allele) (Nematostella vectensis, UniProt A7UNT2 2-411).
T5 sequence: T4 sequence with Q21R, C66S, S207N, E215Q, V217A, E225K, A268E, D399E

A further assay concerns the target T6, GST-Co-NF-kB (Capsaspora owczarzaki, UniProt F1ARL5 200-546).
T6 sequence: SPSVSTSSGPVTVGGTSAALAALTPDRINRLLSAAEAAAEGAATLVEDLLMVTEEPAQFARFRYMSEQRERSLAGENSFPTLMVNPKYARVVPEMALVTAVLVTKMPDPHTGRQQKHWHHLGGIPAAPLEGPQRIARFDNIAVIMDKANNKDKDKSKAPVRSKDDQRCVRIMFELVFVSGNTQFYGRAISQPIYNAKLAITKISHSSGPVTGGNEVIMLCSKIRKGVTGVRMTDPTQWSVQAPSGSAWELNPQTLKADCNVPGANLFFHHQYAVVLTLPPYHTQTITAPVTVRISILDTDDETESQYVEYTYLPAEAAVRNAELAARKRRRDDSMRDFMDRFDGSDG

Numbering of substitutions follows the chain as printed.

With “CCGATTAACATCAGGAAAATTCCTGATGTTAATCGGGTCTTGATTCGCTTGACGCTGCTG”, the figures for the binding signal in the assay with GST-Dm-Relish, with GST-Aq-NF-kB and with GST-Hu-p50 were 1.52 z-score, 2.45 z-score and 1.61 z-score, respectively.
“CCGATTAACATCAAAAATTTCCATGATGTTAATCGGGTCTTGATTCGCTTGACGCTGCTG”: the binding signal with GST-Dm-Relish was found to be 1.53 z-score; in the assay with GST-Aq-NF-kB, 1.53 z-score; in the assay with GST-Hu-p50, 1.32 z-score.
Take “CCGATTAACATCAGGGGCCGTAATGATGTTAATCGGGTCTTGATTCGCTTGACGCTGCTG”: the binding signal with GST-Ap-NF-kB RHD turned out to be 1.66 z-score; in assay [1] it was 1.75 z-score; with GST-Aq-NF-kB, 2.32 z-score.
In the case of “CCGATTAACATCACGGAATTTCCTGATGTTAATCGGGTCTTGATTCGCTTGACGCTGCTG”, the binding signal in the assay with GST-Dm-Relish was determined as 1.89 z-score; in the assay with GST-Aq-NF-kB it was 4.83 z-score; with GST-Hu-p50 it was 1.38 z-score.
“CCGATTAACATCAGTCCCGCACTTGATGTTAATCGGGTCTTGATTCGCTTGACGCTGCTG”: the binding signal with GST-Ap-NF-kB RHD stood at 1.61 z-score; in assay [1], 1.95 z-score; in the assay with GST-Aq-NF-kB, 2.85 z-score.
As to “CCGATTAACATCAGGGCATGCCCTGATGTTAATCGGGTCTTGATTCGCTTGACGCTGCTG”, the binding signal amounted to 1.37 z-score in the assay with GST-Ap-NF-kB RHD, 1.29 z-score in assay [1] and 4.01 z-score with GST-Aq-NF-kB.
“CCGATTAACATCAGGCAGTTCCCTGATGTTAATCGGGTCTTGATTCGCTTGACGCTGCTG”: the binding signal came out at 1.39 z-score with GST-Ap-NF-kB RHD, 1.3 z-score in assay [1], 1.25 z-score in assay [2] and 3.41 z-score with GST-Aq-NF-kB.
Regarding “CCGATTAACATCAGGGGTCAGTATGATGTTAATCGGGTCTTGATTCGCTTGACGCTGCTG”, the binding signal with GST-Ap-NF-kB RHD worked out at 1.23 z-score; with GST-Aq-NF-kB, 1.09 z-score.
Take “CCGATTAACATCAGAAAAATTCCTGATGTTAATCGGGTCTTGATTCGCTTGACGCTGCTG”: the binding signal with GST-Dm-Relish came out at 2.97 z-score; with GST-Aq-NF-kB, 2.21 z-score; with GST-Hu-p50 it was 1.71 z-score.
Consider “CCGATTAACATCAGGTATTTTACTGATGTTAATCGGGTCTTGATTCGCTTGACGCTGCTG”, for which the binding signal came to 2.63 z-score in assay [2], 4.67 z-score with GST-Dm-Relish, 1.93 z-score with GST-Aq-NF-kB and 2 z-score in the assay with GST-Hu-p50.
Consider “CCGATTAACATCAGGAATTTTCATGATGTTAATCGGGTCTTGATTCGCTTGACGCTGCTG”, for which the binding signal with GST-Dm-Relish is 1.12 z-score; with GST-Aq-NF-kB it was 1.37 z-score; in the assay with GST-Hu-p50, 1.36 z-score.
With “CCGATTAACATCATTGTCCCTTCTGATGTTAATCGGGTCTTGATTCGCTTGACGCTGCTG”, the binding signal was determined as 2.23 z-score with GST-Ap-NF-kB RHD, 4.09 z-score in assay [1] and 2.67 z-score with GST-Aq-NF-kB.
“CCGATTAACATCAAGCCTGTCCCTGATGTTAATCGGGTCTTGATTCGCTTGACGCTGCTG”: the binding signal with GST-Ap-NF-kB RHD was determined as 2.01 z-score; in assay [1] it was 1.27 z-score; with GST-Aq-NF-kB it was 1.77 z-score.
With “CCGATTAACATCAGGCATGCCCCTGATGTTAATCGGGTCTTGATTCGCTTGACGCTGCTG”, the binding signal in the assay with GST-Ap-NF-kB RHD was determined as 2.6 z-score; in assay [1], 1.59 z-score; with GST-Aq-NF-kB it was 4.39 z-score.
Taken in the same sequence, the figures for “CCGATTAACATCAGGACTTGCCCTGATGTTAATCGGGTCTTGATTCGCTTGACGCTGCTG” were 1.21 z-score, 1.11 z-score and 4.8 z-score.
With “CCGATTAACATCAGGAATAACCATGATGTTAATCGGGTCTTGATTCGCTTGACGCTGCTG”, the values for the binding signal with GST-Dm-Relish, with GST-Aq-NF-kB and in the assay with GST-Hu-p50 were 1.8 z-score, 1.32 z-score and 2.29 z-score, respectively.
As for “CCGATTAACATCAGGAGCTTCCCTGATGTTAATCGGGTCTTGATTCGCTTGACGCTGCTG”, the binding signal was determined as 1.1 z-score with GST-Ap-NF-kB RHD, 1.03 z-score in assay [1] and 3.47 z-score with GST-Aq-NF-kB.
As for “CCGATTAACATCAGGGAAGACGTTGATGTTAATCGGGTCTTGATTCGCTTGACGCTGCTG”, the binding signal in the assay with GST-Ap-NF-kB RHD worked out at 1.82 z-score; in assay [1], 1.64 z-score; in assay [2] it was 1.93 z-score; with GST-Co-NF-kB, 1.67 z-score; with GST-Aq-NF-kB it was 1.11 z-score.
With “CCGATTAACATCACAGATTTCCCTGATGTTAATCGGGTCTTGATTCGCTTGACGCTGCTG”, the binding signal in the assay with GST-Ap-NF-kB RHD was 3.88 z-score; in assay [1] it was 5.4 z-score; in assay [2], 7.17 z-score; with GST-Co-NF-kB, 4.93 z-score; with GST-Dm-Relish it was 2.66 z-score; with GST-Aq-NF-kB, 4.24 z-score.

Values taken from PMC5700166.
